Screening data from PubChem BioAssay.
This is a sample that favours compounds with a hit; in the whole collection about 12% have one here.
ALDH1A1 block: ALDH1A1 (human) enzyme inhibition | Purified ALDH1A1, NADH fluorescence, propionaldehyde substrate | 220,000 tested, 7.3% active | P00352 | Potency, µM (series often up to 75.3 µM), for inactives: at the highest dose activity, negative = inhibition, actives largely listed as inhibitors; active = well fitted inhibition curve with a large enough effect, not every such curve was filed as active; inconclusive = small, poorly fitted or top-dose-only effect, or another doubt; inactive = no such curve, though single readings can be large or run the other way;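 also: plate controls were no enzyme wells and a reference inhibitor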
RORg inh: ROR gamma (mouse) transcription inhibition. P51450. Drosophila S2 Gal4-RORgamma UAS-luciferase reporter, 20 h. Potency, µM (highest dose often 53.6 µM), inactives show at the highest dose activity change, negative = inhibition, actives largely listed as inhibitors. 310,000 tested, 5.4% active. AID 2551; also: nearly all actives have a fitted effect of over 60% in size
Target sequence (P51450 whole entry, looked up, the tested form may be a part): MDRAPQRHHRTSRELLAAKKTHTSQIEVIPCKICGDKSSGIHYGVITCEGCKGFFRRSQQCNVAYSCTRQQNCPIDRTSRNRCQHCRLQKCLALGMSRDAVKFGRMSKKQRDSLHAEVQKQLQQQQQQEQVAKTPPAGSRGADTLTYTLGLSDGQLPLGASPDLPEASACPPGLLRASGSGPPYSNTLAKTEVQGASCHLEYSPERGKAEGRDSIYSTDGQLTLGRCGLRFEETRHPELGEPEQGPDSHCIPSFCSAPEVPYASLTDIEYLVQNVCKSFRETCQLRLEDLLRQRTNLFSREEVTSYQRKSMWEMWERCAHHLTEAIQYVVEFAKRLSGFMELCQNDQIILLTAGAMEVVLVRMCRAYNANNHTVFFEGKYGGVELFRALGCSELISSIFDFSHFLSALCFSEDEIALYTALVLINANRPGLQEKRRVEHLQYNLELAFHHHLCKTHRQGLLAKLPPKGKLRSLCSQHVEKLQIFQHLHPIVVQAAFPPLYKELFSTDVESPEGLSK
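Drosophila Schneider cells stably carrying a metallothionein-driven Gal4 DBD–ROR gamma fusion and a UAS-Photinus luciferase reporter were exposed to compound for 1 hr, then induced with copper sulfate (700 uM final) for 20 hr at ambient temperature before luminescence reading.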
PLK1 PBD block: PLK1 (human) polo-box domain binding inhibition | P53350 | Plk1 PBD binding of FITC phosphopeptide, fluorescence polarization | Potency, µM, for inactives: max response, negative = inhibition, most hits filed as inhibitors | 360,000 tested, 2.8% active | AID 720504; also: series mostly up to about 57 µM; nearly all actives have a fitted effect of over 65% in size
Sfp PPTase inh: blocks B. subtilis Sfp PPTase activity | Biochemical Sfp PPTase activity, qHTS | 310,000 tested, 3.5% active | Potency, µM, inactives show largest response in the series, negative = inhibition, usual class: inhibitors;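 also: the enzyme is Sfp with the accession as filed and its product quenches rhodamine fluorescence; 0% = enzyme reaction without inhibitor and -100% = no enzyme wells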
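Fluorescence-quenching assay: 15 nM Sfp-PPTase preincubated 15 min at room temperature with compound, then 5 uM rhodamine-CoA and 12.5 uM BHQ-2-labelled YbbR peptide added. Fluorescence (ex 525/em 598 nm) read at start and after 30 min; difference gives rate.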
VP16 counter: Gal4-VP16 reporter inhibition counter-screen; Drosophila S2 Gal4-VP16 UAS-luciferase, luminescence, 20 h; 310,000 tested, 3.5% active; AID 2546; Potency, µM (highest dose often 53.6 µM), for inactives: at the highest dose activity, negative = inhibition, hits mostly inhibitors;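 also: Gal4-VP16 expression switched on by copper sulfate through the metallothionein promoter; nearly all actives have a fitted effect of over 50% in size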
The depositor's hits bear a star; ? = inconclusive; nt = no result shown; [ ] = dose if it differs, or a comment. Unless noted, calls follow the shape of the dose curve; as a rule, active = well fitted curve in the direction sought with a large enough effect; inconclusive = small, poorly fitted or top-dose-only effect, or another doubt; inactive = no such curve, though single readings can be large; an effect the other way counts as inactive or inconclusive. Unless noted, % is scaled to controls: 0 for no effect and ±100 for the full control effect; potency is read from the fitted curve at half-maximal effect.

SMILES	ALDH1A1 block	RORg inh	PLK1 PBD block	Sfp PPTase inh	VP16 counter
O=C(CSc1n[nH]c(-c2ccco2)n1)N1c2ccccc2Sc2ccccc21	7.9µM*	5%	-18%	?	-3%
O=C(NC(=S)Nc1ccccc1Br)C1CC1	nt	nt	-8%	nt	nt
CC(NC(=O)Cn1nc(C(=O)O)c2ccccc2c1=O)c1ccccc1 (stereo not given)	5%	-7%	30µM*	10%	-7%
CN(C)S(=O)(=O)c1ccc(C(=O)N2CCC(c3nc4ccccc4o3)CC2)cc1	28µM*	?	-3%	12%	-18%
CC(NS(=O)(=O)c1cccc(Cl)c1F)[C@H](O)c1ccccc1 (stereo not given in full)	nt	nt	-1%	nt	nt
CC1=NN(c2ccccc2)C(=O)/C1=C/c1cccs1	14µM*	?	17µM*	-20%	-11%
COc1ccc(S(=O)(=O)NC(=O)C2(C)CCN2C(=O)c2cccc(F)c2)cc1 (stereo not given)	nt	nt	-2%	nt	nt
CC(=O)N1CCC2(CC1)CN(c1ccncc1)C2	10%	-12%	nt	8%	10%
CCN1C[C@@H]2[C@@H]3C(=O)N(C)C(=O)[C@@H]3[C@](Cc3ccccc3)(C1=O)N2C(=O)c1ccc(Cl)cc1	nt	nt	1%	nt	nt
Cc1cc(C(=O)CN2C(=O)C(=O)N(Cc3ccccc3)C2=O)c(C)n1-c1ccccc1F	13%	?	-15%	24%	4%
COCCCNC(=S)NNC(=O)c1ccccc1Br	?	2.5µM*	-8%	-1%	-15%
CNc1nc(Nc2ccc(C(=O)OC)cc2)c2sccc2n1	nt	nt	4%	nt	nt
O=C(CN1CCCCC1)N/N=C/c1ccccc1Br	nt	-5%	-12%	11%	-3%
O=S1(=O)C=C(Sc2nc3ccccc3s2)c2ccccc21	14µM*	4.5µM*	2.7µM*	50µM*	2.8µM*
CC1=C(C(=O)N2CCOCC2)CC(CC(=O)NCc2cccc3ccccc23)C(=O)N1Cc1ccccc1 (stereo not given)	nt	nt	-4%	nt	nt
CC(=O)NCC(=O)OCC(=O)Nc1ccc(C(C)=O)cc1	22µM*	1%	-5%	10%	0%
CC(C)NC(=O)N1CC[C@@]2(CCCN(C(=O)c3cc(C(F)(F)F)cc(C(F)(F)F)c3)C2)C1	-1%	4%	nt	17%	-5%
c1ccc(CN2CCN(c3nc(NCc4ccco4)c4ccccc4n3)CC2)cc1	?	?	4%	45µM*	?
Cc1cnc(CNc2cc(-c3ccccc3C(F)(F)F)ncn2)cn1	-2%	-32%	nt	-13%	8%
O=C(Nc1nccs1)C(Br)C(Br)c1ccccc1 (stereo not given)	nt	?	0.95µM*	50µM*	-7%
CN1CC(c2ccccc2)C2(SC(=S)N(Cc3ccco3)C2=O)C12C(=O)Nc1ccccc12 (stereo not given)	-2%	?	-3%	0%	?
CCOC(=O)c1sc(N(Cc2ccccc2)C(=O)CSc2ncn[nH]2)nc1C	4.5µM*	-6%	-5%	17%	-3%
Cc1ccc2cc(C#N)c(NCCNC(=S)NCCCN(C)C)nc2c1C	7%	?	-4%	-4%	-13%
Cn1cc(-c2nc3cnc(N4CCNCC4)nc3n(Cc3ccc(F)cc3)c2=O)c2ccccc21	-8%	?	nt	20µM*	?
Nc1nnc(CC(=O)N/N=C/c2ccc(-c3cccc(C(=O)O)c3)o2)s1	nt	-43%	-7%	40µM*	-12%
SMILES	ALDH1A1 block	RORg inh	PLK1 PBD block	Sfp PPTase inh	VP16 counter
CCc1ccc(C(O)c2ncc(-c3ccccc3Cl)[nH]2)cc1 (stereo not given)	nt	nt	-4%	nt	nt
CCc1c(C)nc(SCC(=O)Nc2ccc3c(c2)OCCO3)[nH]c1=O	11µM*	?	-6%	7%	18%
CSc1nnc(-c2sc3cc(C(F)(F)F)cnc3c2-c2ccccn2)n1C	?	-2%	-6%	1%	5%
COc1ccc2[nH]cc(CCNc3ncncc3-c3ccc(C(=O)N(C)C)cc3)c2c1	7%	14%	nt	-23%	-4%
O=C(Nc1ccc(Oc2c(F)c(F)c(F)c(F)c2F)cc1)OC1CCN2Cc3ccccc3N=C12 (stereo not given)	nt	0.71µM*	1%	-6%	?
CC(C)CCNC(=O)C1CC(=O)N(CCc2ccccc2)C1 (stereo not given)	nt	3%	1%	10%	-3%
CC/C=C\C/C=C\C/C=C\C/C=C\C=C\C(O)CCCC(=O)O (stereo not given)	-2%	-38%	nt	8%	1%
c1ccc(-c2csc3ncnc(N4CCc5ccccc5C4)c23)cc1	0%	?	0%	-16%	13µM*
Cc1ccc(CCC(=O)Nc2ncc(Cc3cccc(Cl)c3Cl)s2)o1	?	35µM*	-3%	13%	?
N[C@@H](CSC1(c2ccc(Cl)cc2)c2ccccc2-c2ccccc21)C(=O)O	9%[13.5 µM]	nt	nt	nt	nt
COc1cccc(CN2CCNC(=O)C2CC(=O)N(C)CCC2CCOCC2)c1 (stereo not given)	nt	-5%	-14%	4%	1%
O=C(N/N=C/c1ccc([N+](=O)[O-])o1)c1ccc2c(c1)OCO2	nt	4.5µM*	-7%	14%	10µM*
CC1CCC2(CC1)NC(=O)N(CC(=O)NC1CCCCC1C)C2=O (stereo not given)	nt	nt	-15%	nt	nt
CC(=O)Nc1ccc(S(=O)(=O)NCC(=O)OCC(=O)NCCc2ccccc2)cc1	nt	nt	-27%	nt	nt
COc1ccccc1C(CCN(Cc1cccs1)C(C)=O)c1ccco1 (stereo not given)	8.9µM*	?	-17%	20µM*	2%
C=CCn1c(SCC(N)=O)nc2scc(-c3ccc(C)o3)c2c1=O	10µM*	?	-24%	22µM*	?
N#Cc1ccccc1NC(=O)CSc1nnc(-c2ccccc2O)n1-c1ccccc1	?	13µM*	-5%	21%	?
CS(=O)(=O)Nc1cccc(-c2nc(NCc3ccccc3)c3ccccc3n2)c1	25µM*	12%	nt	6%	-9%
O=C(/C=C/c1ccccc1Cl)NC1CCS(=O)(=O)C1 (stereo not given)	7%	14%	3.8µM*	5%	1%
N#Cc1ccc(CN2CC3(CCN(C(=O)c4ccco4)CC3)C2)cc1	-10%	-1%	nt	17%	-5%
C/C(=C\C(=O)OCCCCCCCCC(=O)O)C[C@@H]1OCC(C[C@H]2O[C@H]2[C@@H](C)[C@H](C)O)[C@@H](O)[C@H]1O (stereo not given in full)	nt	30%	nt	4%	-3%
